Test systems include EKVX NSCLC; SN12C renal; UO-31 renal; TK-10 renal; ACHN renal; CAKI-1 renal; CCRF-CEM leukemia; MOLT-4 leukemia; A498 renal.
Common to all, as to experiment: NCI-60 one-dose screen, 48 h (100 = growth as untreated, 0 = no growth, -100 = all killed)
Holding throughout (conditions): 10 µM unless noted

About 83,000 compounds went through this panel and 20% of them were active in at least one assay; those are over-represented in the sample as a whole.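 Interpretation: 100, growth as untreated; towards 0, rising growth inhibition; 0, no net growth; 0 to -100, cell death. Compounds scoring below 10 were considered active.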 A number with no mark means an inactive call. The source made the active and inactive calls.

The record followed here is PubChem BioAssay (NCI).

As to `Nc1nc(-c2cccc([N+](=O)[O-])c2)c(N=Nc2ccccc2)s1`, the growth was 51.8% in the assay with EKVX NSCLC; 71% in the assay on SN12C renal; 62.2% in the assay on UO-31 renal; 81.7% in the assay with TK-10 renal; 63.2% in the assay on ACHN renal; 39.3% with CAKI-1 renal. Also, the results for the growth in the assay with CCRF-CEM leukemia and in the assay with MOLT-4 leukemia were 48.4% and 50.8%, respectively.

On to `Cn1ccnc1C(=O)/C=C/C=C/c1ccc(C(=O)Nc2ccc(F)cc2)cc1`, for which the growth in the assay on EKVX NSCLC is 33.4%; in the assay on SN12C renal, 1.94% (active); in the assay with UO-31 renal it was 44.3%; in the assay with TK-10 renal, 61.2%; with ACHN renal it was 21.9%; in the assay on CAKI-1 renal, 37.2%. In addition, the growth is 62% with A498 renal, 10.3% with CCRF-CEM leukemia and 12.3% in the assay on MOLT-4 leukemia.

As for `Cc1ccc2sc3c(c2c1)OC(N)=C(C#N)C3c1cccc(F)c1` (stereo not drawn), the growth with EKVX NSCLC was 44.6%; with SN12C renal, 10.4%; in the assay with UO-31 renal it was 25.9%; in the assay with TK-10 renal, 36.1%; in the assay with ACHN renal it was 20.6%; with CAKI-1 renal, 16.5%. The growth in the assay on CCRF-CEM leukemia is 16.1%; in the assay with MOLT-4 leukemia, 17.5%.

Take `NC(N)=Nc1ccc(Oc2cccc(Nc3ccc(Cl)cc3)c2)cn1`: the growth was 16.1% in the assay on EKVX NSCLC; 12.3% in the assay with SN12C renal; 39.1% in the assay with UO-31 renal; 50% in the assay on TK-10 renal; 30.9% with ACHN renal; 27.3% in the assay with CAKI-1 renal. Besides, the growth with A498 renal is -4.07% (active); in the assay with CCRF-CEM leukemia it was -6.22% (active); with MOLT-4 leukemia, -12.8% (active).

In the case of `CCCn1cnc2c(c1=N)C(c1ccc(OC)cc1)c1sc3c(C)cccc3c1O2` (stereo not drawn), the growth with EKVX NSCLC is 40.9%; with SN12C renal, 19%; with UO-31 renal, 27.2%; with TK-10 renal, 94.2%; with ACHN renal it was 31.8%; in the assay with CAKI-1 renal it was 25.8%. Besides, the growth in the assay with A498 renal is -21.4% (active); with CCRF-CEM leukemia, 3.52% (active); in the assay with MOLT-4 leukemia, 17%.

For `NS(=O)(=O)c1ccc(Nc2nc(N/N=C/c3c[nH]c4ccccc34)nc(Nc3ccccc3)n2)cc1`, the growth with EKVX NSCLC is 67.4%; with SN12C renal it was 40.2%; in the assay with UO-31 renal it was 49.2%; in the assay on TK-10 renal, 94.7%; in the assay with ACHN renal, 81.2%; in the assay on CAKI-1 renal, 53.9%. Moreover, the figures for the growth in the assay with A498 renal, in the assay on CCRF-CEM leukemia and in the assay with MOLT-4 leukemia were 51.2%, 12.9% and 19.9%, respectively.

`O=[N+]([O-])c1cc(/C=N/Nc2nc(N/N=C/c3ccc(Cl)c([N+](=O)[O-])c3)nc(N3CCCCC3)n2)ccc1Cl`: the growth with EKVX NSCLC is 78%; with SN12C renal, 72.3%; in the assay on UO-31 renal, 47.5%; in the assay with TK-10 renal, 93.8%; in the assay with ACHN renal, 35.2%; in the assay on CAKI-1 renal, 72.4%. The results for the growth in the assay on A498 renal, in the assay with CCRF-CEM leukemia and in the assay on MOLT-4 leukemia were 108%, 61.3% and 42.3%, respectively.

For the compound `NS(=O)(=O)c1ccc(-n2cc(-c3cccc(NC(=O)c4ccc(N5CCOCC5)c(C(F)(F)F)c4)c3)nn2)cc1`, the growth with EKVX NSCLC is 74.1%; in the assay with SN12C renal, 43.9%; in the assay on UO-31 renal it was 26.7%; with TK-10 renal, 98.6%; in the assay with ACHN renal, 43.5%; with CAKI-1 renal, 51.1%. The growth in the assay with CCRF-CEM leukemia was 20.3%; with MOLT-4 leukemia, 11%.

On to `CNC(=O)c1cc(Oc2ccc3nc(NC(=O)c4cccc(OC(F)(F)F)c4)sc3c2)ccn1`, for which the growth in the assay on EKVX NSCLC was 79.6%; in the assay on SN12C renal it was 78.7%; in the assay with UO-31 renal, 95.7%; with TK-10 renal, 101%; in the assay on ACHN renal, 75.2%; with CAKI-1 renal it was 73.9%. In addition, the figures for the growth in the assay with CCRF-CEM leukemia and with MOLT-4 leukemia were 71.2% and 73.3%, respectively.

Turning to `CN1CCC(n2cc(Nc3ncc4c(=O)n(-c5c(Cl)cccc5Cl)cc(Br)c4n3)cn2)CC1`, the growth was 57.4% in the assay on EKVX NSCLC; 20.7% in the assay with SN12C renal; 22.2% in the assay on UO-31 renal; 47% with TK-10 renal; 24% with ACHN renal; 20% in the assay on CAKI-1 renal. For the same compound, the growth was 8.75% (active) in the assay with CCRF-CEM leukemia and 13% in the assay on MOLT-4 leukemia.

Take `COc1cccc(C(=O)Nc2cccc(C#Cc3cccc4[nH]nc(N)c34)c2)c1`: the growth with EKVX NSCLC was 80.9%; in the assay with SN12C renal it was 71.6%; with UO-31 renal, 56.4%; in the assay on TK-10 renal it was 96.5%; with ACHN renal, 51%; in the assay with CAKI-1 renal, 52.4%. Moreover, the growth with CCRF-CEM leukemia was 28.5%.

As to `CC(C)(C)CC(C)(C)n1nnnc1C(Nc1nccs1)c1cc2cccc3ccc4cccc1c4c32` (stereo not drawn), the growth was 97.2% in the assay with EKVX NSCLC; 99.4% in the assay with SN12C renal; 87.9% in the assay with UO-31 renal; 108% with TK-10 renal; 96.1% with ACHN renal; 75.9% in the assay with CAKI-1 renal. The growth is 106% with CCRF-CEM leukemia and 121% in the assay with MOLT-4 leukemia.

Take `NC(N)=Nc1ccc(Nc2cccc(Oc3ccc(Cl)c(C(F)(F)F)c3)c2)cn1`: the growth in the assay on EKVX NSCLC was 30.5%; in the assay with UO-31 renal, 56.4%; with TK-10 renal it was 81.7%; in the assay with ACHN renal, 55.7%; with CAKI-1 renal it was 42.9%; in the assay with A498 renal it was 62.8%. The growth is -9.86% (active) with CCRF-CEM leukemia and 0.616% (active) in the assay on MOLT-4 leukemia.

Turning to `N#Cc1c(-c2cccs2)cc(-c2cnccn2)nc1SCC(=O)c1ccc(F)cc1`, the growth in the assay with SN12C renal is 80.3%; in the assay on TK-10 renal, 89.3%; in the assay on ACHN renal, 92.2%; in the assay on CAKI-1 renal, 59.7%; in the assay on A498 renal, 8.83% (active); with CCRF-CEM leukemia, 94.5%. For the same compound, the growth in the assay on MOLT-4 leukemia is 92.7%.

As for `N#C/C(=C\c1ccc(-c2ccc(Cl)cc2Cl)o1)c1ccc(F)cc1`, the growth in the assay on EKVX NSCLC is 87.4%; in the assay with SN12C renal, 98.6%; in the assay with UO-31 renal it was 81.5%; in the assay on TK-10 renal, 138%; with ACHN renal, 89.9%; in the assay on CAKI-1 renal, 68.8%. Besides, the growth in the assay on CCRF-CEM leukemia is 93.7%; in the assay on MOLT-4 leukemia, 93.8%.
